Assay results published in article PMC6212790, “How bacterial xenogeneic silencer rok distinguishes foreign from self DNA in its resident genome”.
Whole data set: some 33,000 sequences, median “e-score” near -0.037, cut for the highest 2% near 0.34. What follows is part of a selection rich in the highest values, with near analogues and random picks from the rest.

Target: T1, GST-Rok (full length) (Bacillus subtilis subsp. subtilis str. …, UniProt O34857 1-191)
T1 sequence: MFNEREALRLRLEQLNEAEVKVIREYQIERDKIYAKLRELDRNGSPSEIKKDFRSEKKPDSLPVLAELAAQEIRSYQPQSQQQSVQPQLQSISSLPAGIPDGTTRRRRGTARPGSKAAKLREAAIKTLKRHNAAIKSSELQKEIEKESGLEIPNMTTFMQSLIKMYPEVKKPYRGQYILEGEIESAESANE
Assay: protein binding microarray; Rok is a gene silencer of Bacillus subtilis; high values mean tight binding
Conditions: protein: recombinant; tags: GST (pTH5325, pDEST15-Magic modified); dsDNA, one strand shown
Method in brief: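 Every oligonucleotide joins a 25-mer constant primer to a 35-mer variable part drawn from a de Bruijn sequence of order 10, so each non-palindromic 8-mer appears at least 32 times and each palindromic 8-mer 16 times. The preference for every 8-mer is reported as a unitless, rank-based enrichment score (E-score). This score spans 0.5 for the most favored 8-mer to −0.5 for the most disfavored.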

Sequence	binding signal [E-score]
TAAATATA	0.394
GTACTAAA	0.241
AAATCTAT	0.315
CACCTATA	0.214
CTACATAG	0.153
GAACAGTA	0.264
AGGCCTCA	-0.155
ACCTACAA	0.265
ACCTACAG	0.0467
CTAATTAA	0.233
GTATAATA	0.407
ATAGATTA	0.301
CGATATAG	0.191
CATAGTAG	0.0836
TAATTATA	0.385
TTATAAAA	0.236
ATACTGAA	0.103
GCGAGAAA	-0.035
CCGAATAG	-0.00823
AACTATTA	0.431
GGAGCAGA	-0.132
CCGACTAA	0.0388
TACAAGTA	0.288
ATTACTCG	0.225

Sequence	binding signal [E-score]
ACATTTAC	0.313
GGTATATA	0.386
ACCGATAC	0.117
CATATAGG	0.175
ACATAGTA	0.306
GATTCTGC	-0.0394
GTATAAAA	0.343
ATAAACAA	0.0341
ATGTAGAG	0.199
AACTAAAG	-0.0498
AAAATAGC	0.179
AGAACATG	0.223
AATTGACT	0.16
ATGCCGCA	-0.0383
AGCCCTAT	-0.0484
AGTTCCAT	0.0525
CACATGTA	0.284
AAGAATAA	0.183
ATAGAGAG	-0.0418
CCTACCAC	0.224
ACTATCTC	0.128
AGAATCTC	0.0678
CTATAGTA	0.365
ACATTAAT	0.245

Sequence	binding signal [E-score]
ATTTTGTA	0.232
CTATTATA	0.366
AATGTATG	0.272
CTTACCTC	0.143
AATATCTG	0.268
ATAGAAGC	0.307
TCTAACAA	0.0589
AACTACTG	0.436
AGATGTAC	0.315
AACCGTAG	0.0498
CGAGATAG	0.0866
TTATTGAA	-0.0458
TGAACTAA	0.0469
ACTAGTAC	0.41
AGATATTG	0.196
AATACTAA	0.37
AGTACTAC	0.389
CATTTCGG	0.0631
CGTAGCGA	0.0631
CGGCGGTC	-0.184
ATGGTACG	0.183
GTATATGA	0.216
ATTTGGCC	-0.00123
TACTACTA	0.428

Sequence	binding signal [E-score]
GTAAATTA	0.383
GGTAGTCA	0.125
AGGAAGAA	-0.0233
CACAAAGC	0.0266
ATGAAGTC	-0.0225
AATACTAG	0.341
ACTACTTC	0.193
ATTACGAG	0.154
CGATAGAC	0.0161
AATCTAGT	0.377
GTGATTTA	0.06
CCTCTAAC	-0.0188
TAGTTATA	0.382
CGTAGATC	0.21
CTTCTACC	0.327
CCAAAATA	0.164
GTATATCA	0.208
CCGGTCGA	-0.102
ACAACTCA	0.097
ATATAGAA	0.354
ATTGTTAC	0.15
ATACTGTG	0.0179
